Data published in PubChem BioAssay AID588519 (ICCB-Longwood Screening Facility, Harvard Medical School, 2011).
Hit rate of the full screen: of about 150,000 compounds, about 1,000 (0.67%) were called active. Cut-off read from the data, not from the text of the source: active = % elongation below about 90%; inactive = the rest, inconclusive results apart. The entries come from a sample that favours actives as a whole.

Molecular target: Genome polyprotein (Poliovirus type 1 (strain Mahoney)) (UniProt P03300)
Assay: poliovirus RdRp elongation inhibitors, primary screen, biochemical, fluorescence polarization, total intensity (AID 588519); for z-score: compound at 16.7 µg/mL
Settings: poliovirus polymerase elongation, stronger effect = lower value; for % elongation: compound at 16.7 µg/mL; for z-score: measured here: FP z-score
[1] = measured here: total intensity read-out

Chain of Genome polyprotein (Poliovirus type 1 (strain Mahoney)) (P03300 1749-2209 limits assumed): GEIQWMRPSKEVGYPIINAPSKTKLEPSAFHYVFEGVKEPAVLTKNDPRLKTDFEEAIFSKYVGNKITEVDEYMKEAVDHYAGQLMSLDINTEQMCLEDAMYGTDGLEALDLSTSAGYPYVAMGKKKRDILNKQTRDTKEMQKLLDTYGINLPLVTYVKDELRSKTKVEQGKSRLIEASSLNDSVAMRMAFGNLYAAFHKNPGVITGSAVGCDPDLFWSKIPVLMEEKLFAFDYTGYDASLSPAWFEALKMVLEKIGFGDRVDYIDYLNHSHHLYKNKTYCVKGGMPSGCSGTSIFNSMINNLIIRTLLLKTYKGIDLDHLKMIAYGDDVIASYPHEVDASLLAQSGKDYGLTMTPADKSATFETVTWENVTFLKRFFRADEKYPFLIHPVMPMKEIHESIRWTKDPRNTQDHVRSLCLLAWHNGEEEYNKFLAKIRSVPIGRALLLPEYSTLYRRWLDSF

| Structure (SMILES) | % elongation | z-score | % elongation [1] |
| --- | --- | --- | --- |
| Cc1nc(N(CC(=O)OC2CC(C)CCC2C(C)C)S(=O)(=O)c2ccc(N)cc2)c(C)n1N (stereo unspecified) | 102% (inactive) | 0.1 | 92% |
| COC(=O)C1=CN(CCc2ccccc2)C=C(C(=O)OC)C1C(=O)OC | 107% (inactive) | 0.6 | 108% |
| CCOC(=O)c1c(N)sc2c1CCCS2 | 64% (active) | -3.9 | 74% |
| CCOc1ccccc1N(CC)C(=O)Nc1cn(C)c(=O)c2ccccc12 | 103% (inactive) | -0.7 | 104% |
| Cc1nnc2ccc(-c3ccc(NS(=O)(=O)c4ccc5c(c4)OCCO5)cc3)nn12 | 99% (inactive) | -1.2 | 102% |
| CCOC(=O)c1c(NC(=O)COc2cc(C)ccc2C(C)C)sc(C)c1C | 89% (active) | -2.6 | 88% |
| O=C(CSc1nc2c(c(=O)[nH]1)CN(Cc1ccc(F)cc1)CC2)Nc1ccccc1Cl | -15% (active) | -8.9 | 19% |
| O=C(CSc1nnc2ccccn12)c1ccccc1 | 101% (inactive) | 0.1 | 103% |
| CCCC(=O)Nc1ccc(C(=O)CSc2nnc(Cc3ccccc3)o2)cc1 | 106% (inactive) | 0.3 | 106% |
| Cc1ccc(-n2c(=O)c3cccnc3n2CC(=O)Nc2ccccc2C(F)(F)F)cc1C | 110% (inactive) | 0.2 | 105% |
| CCOC(=O)C1(C(=O)OCC)CCN(S(=O)(=O)c2ccc(C)cc2)c2ccccc2C1=O | 107% (inactive) | 0.2 | 102% |
| N#CC1=C2Sc3ccccc3N2CC1=O | 97% (inactive) | -1 | 165% |
| Clc1nc2ccccc2c(N2CCCCC2)c1CNC1CC1 | 104% (inactive) | 0.8 | 105% |
| C=CCn1c(SCC#N)nc2c(c1=O)C1(CCCCC1)Cc1ccccc1-2 | 102% (inactive) | 0.1 | 103% |
| COc1ccc(S(=O)(=O)N2CCC(C(=O)N3CCCC3)CC2)cc1OC | 99% (inactive) | -0.6 | 100% |
| CCN1CCN(C2=Nc3c(Cl)cc(Cl)c4cccc2c34)CC1 | 45% (inactive) | -6.5 | 247% |
| CCOc1cc(C2C(C(=O)OC)=C(C)NC3=C2C(=O)c2ccccc23)ccc1O (stereo unspecified) | 112% (inactive) | 0.2 | 113% |
| N#CCCn1c(SCC(=O)NCCSc2ccc(Cl)cc2)nc2ccccc21 | 101% (inactive) | -0.2 | 104% |
| COc1ccc(C/C(C#N)=C/N2CCN(c3ccccc3F)CC2)cc1 | 102% (inactive) | 0.1 | 107% |
| O=C1Nc2ccccc2C1=Nc1cccc(C(F)(F)F)c1 | 88% (active) | -1.2 | 90% |
| CC1CC(C)CN(C(=O)COC(=O)c2ccc(C#N)cc2)C1 (stereo unspecified) | 101% (inactive) | -0.2 | 102% |

| Structure (SMILES) | % elongation | z-score | % elongation [1] |
| --- | --- | --- | --- |
| O=C(CCc1nc(CN2CCN(S(=O)(=O)c3ccc(F)cc3)CC2)no1)N1CCCCC1 | 109% (inactive) | 0.3 | 112% |
| CCOc1ccccc1CNC(=O)Nc1cn(CC(C)C)c(=O)c2ccccc12 | 28% (active) | -6 | 48% |
| O=C(COC(=O)c1cc(=O)[nH]c2ccccc12)NCc1ccco1 | 107% (inactive) | 0.6 | 101% |
| COc1ccccc1C(=O)COC(=O)COc1ccc(C#N)cc1 | 108% (inactive) | 0.7 | 108% |
| Cn1cccc1C(=O)Nc1nccs1 | 111% (inactive) | 0.9 | 116% |
| OC1CCN(C(=S)Nc2ccccc2)CC1 | 101% (inactive) | 0 | 100% |
| COC(=O)CC(N)c1ccc(Cl)cc1 (stereo unspecified) | 103% (inactive) | 0.2 | 106% |
| Cc1ccc(S(=O)(=O)c2no[n+]([O-])c2S(=O)(=O)c2ccc(C)cc2)cc1 | 79% (active) | -2.2 | 69% |
| CCN(CC)CCNC(=O)c1cc2c(=O)oc3ccc(C)cc3c2s1 | 89% (active) | -1.5 | 89% |
| N#Cc1ccc(COC(=O)Cc2noc3ccccc23)cc1 | 109% (inactive) | 0.7 | 104% |
| CCOC(=O)c1c(NC(=O)c2cc(-n3cnnc3)ccc2Cl)sc2c1CCCC2 | 99% (inactive) | -0.5 | 100% |
| CCOc1ccc(NC(=O)c2c(NC(=O)Cc3ccccc3)sc3c2CCC(C)C3)cc1 (stereo unspecified) | 83% (active) | -3.6 | 84% |
| Clc1ccc(/C=N\N2CCN(c3ccccc3)CC2)cc1 | 108% (inactive) | 1.3 | 100% |
| c1ccc2cc3cnccc3cc2c1 | 100% (inactive) | -0.3 | 102% |
| Cc1ccc(Cl)cc1NC(=O)C(C)n1nnc2sc(-c3ccccc3)cc2c1=O (stereo unspecified) | 65% (active) | -6.8 | 65% |
| Cc1[nH]nc2c1C1C(C2)C1(C)C (stereo unspecified) | 76% (active) | -7.4 | 105% |
| CCCCC(=O)Nc1sc2c(c1C#N)CCCC2 | 92% (inactive) | -1.4 | 100% |
| CCc1nc(NCc2ccccc2)c(C#N)c2c1COC(C)(C)C2 | 107% (inactive) | 0.4 | 112% |
| CCOC(=O)C(C(=O)c1ccccc1)C1(O)C(=O)c2ccccc2C1=O (stereo unspecified) | 46% (active) | -6.9 | 56% |
| C#CCN1CCS(=O)(=O)CC1 | 100% (inactive) | -0.3 | 103% |
| O=C(CSC(=S)N1CCCC1)Nc1ccccc1OC(F)F | 105% (inactive) | 0.5 | 104% |

| Structure (SMILES) | % elongation | z-score | % elongation [1] |
| --- | --- | --- | --- |
| CCOC(=O)C(N)Cc1c[nH]c2ccccc12 (stereo unspecified) | 100% (inactive) | -0.3 | 101% |
| CCOC(=O)c1sc(NC(=O)/C=C/c2ccc(Cl)cc2)cc1C | 102% (inactive) | 0.3 | 106% |
| O=C(O)CSc1ccc(S(=O)(=O)N2CCCC2)cn1 | 105% (inactive) | 0.2 | 99% |
| CN=C(Cl)c1cccs1 | 99% (inactive) | -0.6 | 101% |
| CCOC(=O)c1cnc2c(C)cc(Cl)cc2c1NCCc1ccc(OC)c(OC)c1 | 104% (inactive) | -0.4 | 104% |
| NC(=S)N1CCCCC1 | 99% (inactive) | -0.1 | 100% |
| COc1ccc(NC(=S)N2CCCCC2)cc1 | 100% (inactive) | -0.3 | 108% |
| CCC(c1nnc(SCc2nc3sc4c(c3c(=O)[nH]2)CCC4)n1Cc1ccccc1)N(C)C (stereo unspecified) | 114% (inactive) | 2 | 106% |
| COCCNC(=O)N1c2ccccc2Sc2ccccc21 | 103% (inactive) | 0.4 | 100% |
| O=C(NC1CCCCC1)c1ccc(-n2ccc3ccccc32)s1 | 100% (inactive) | -0.2 | 101% |
| COC(=O)c1ccccc1NC(=O)C1CC(c2cccc(Br)c2)=NO1 (stereo unspecified) | 104% (inactive) | 0.6 | 106% |
| CNC(=O)c1sc(NCc2ccccc2OC)nc1C | 80% (active) | -3.1 | 89% |
| CCOc1ccc(NC(=O)c2c(NCc3cccc(OC)c3OC)sc3c2CCC3)cc1 | 108% (inactive) | 0.4 | 114% |
| NS(=O)(=O)c1ccc(N=Cc2c(O)n(Cc3ccc4c(c3)OCO4)c(=O)c3ccccc23)cc1 | 100% (inactive) | 0 | 105% |
| O=C(O)CN1C(=O)/C(=C2/OC(=O)c3ccccc32)SC1=S | 101% (inactive) | -0.1 | 99% |
| Cc1ccc2nc(-c3ccccn3)cc(C(=O)O)c2c1 | 103% (inactive) | 0.8 | 100% |
| CCn1c(=O)cc(O)c2ccccc21 | 115% (inactive) | 1.3 | 123% |
| CC(C)c1n[nH]c(=S)n1N | 62% (active) | -2.9 | 68% |
| COc1cccc(NC(=O)CN(C)CC(=O)Nc2ccc3c(c2)CCC3)c1 | 100% (inactive) | -0.4 | 101% |
| O=C(ON1C(=O)CCC1=O)c1ccccc1 | 80% (active) | -2.1 | 89% |
| COc1ccccc1Cn1cccc1C1=NC(C(C)C)CO1 (stereo unspecified) | 101% (inactive) | 0.2 | 103% |

| Structure (SMILES) | % elongation | z-score | % elongation [1] |
| --- | --- | --- | --- |
| CC(C)OC(=O)Nc1ccccc1 | 106% (inactive) | 0.8 | 110% |
| COc1ccc(OCCOc2ccccc2F)cc1 | 104% (inactive) | 1.2 | 102% |
| Clc1nc(Nc2ccccc2)sc1/C=N/N1CCOCC1 | 149% (inactive) | 5.6 | 195% |
| O=C(CSc1ccc(Br)cc1)c1ccco1 | 97% (inactive) | -0.9 | 89% |
| Cc1ccc(-n2c(C)cc(C(=O)CN3CC(C)OC(C)C3)c2C)cc1 (stereo unspecified) | 100% (inactive) | -0.2 | 99% |
| CCn1c(=O)c(=O)n(CC)c2cc(N3CCCCC3)c(NC(=O)c3ccc(Cl)cc3)cc21 | 90% (active) | -4.3 | 85% |
| CCOC(=O)C1(C2(O)C(=O)c3ccccc3C2=O)CCCC1=O (stereo unspecified) | 75% (active) | -3.1 | 72% |
| CC[N+](CC)=c1scc(-c2ccc(Cl)cc2)s1 | 102% (inactive) | -0.2 | 110% |
| S=C(c1ccc(-c2ccccc2)o1)N1CCCCC1 | 99% (inactive) | -0.3 | 101% |
| COc1ccccc1NC(=O)Nc1cc(C(C)(C)C)nn1-c1ccccc1 | 105% (inactive) | 0.5 | 102% |
| COC(=O)c1c(NC(=O)C(C)Oc2ccc(Cl)c(C)c2)sc(C)c1C (stereo unspecified) | 109% (inactive) | 0.5 | 106% |
| Cc1cc(C)c(C(=O)COC(=O)c2ccc(N(C)C)cc2)c(C)c1 | 104% (inactive) | -0.3 | 97% |
| COc1ccc(Cl)cc1N(C)C(=O)c1cc2c(=O)oc3ccc(C)cc3c2s1 | 107% (inactive) | 0.4 | 113% |
| Cc1cc(NC(=O)c2ccccc2C)no1 | 103% (inactive) | 0.4 | 103% |
| CCn1c(SCc2cc(=O)oc3cc(NC(C)=O)ccc23)nnc1-c1ccccc1 | 100% (inactive) | -0.5 | 111% |
| CC(C)CCSc1nc2ncn(C)c2c(=O)[nH]1 | 104% (inactive) | 0.4 | 108% |
| CCOC(=O)c1c(N)sc2c1CC(C)(C)OC2 | 103% (inactive) | 0.4 | 106% |
| COC(=O)C1CCN(S(=O)(=O)c2ccc(Cl)cc2)CC1 | 103% (inactive) | 0.2 | 102% |
| CC(=O)Oc1c[n+]([O-])n(-c2ccccc2)n1 | 97% (inactive) | -0.6 | 100% |
